Experimental data published in PubChem BioAssay (Tox21).
Records with an inconclusive call do not appear. Where a call stands in place of a potency, no number is given. The source made the active and inactive calls. Unless noted, the call rests on the fitted dose curve; in most records, active means well fitted curve in the direction sought with a large enough effect in the repeat runs; inconclusive means weak or mixed curves; inactive means no such curve, though single readings can be large; an effect the other way counts as inactive or inconclusive.

Legend:
[1] = qHTS assay to identify aromatase inhibitors - cell viability counter screen (AID 743084);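 further: cells stimulated with testosterone during compound exposure; nearly all actives have a fitted effect of over 55% in size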; further: potency means the concentration at half of the fitted maximal effect
[2] = target: Aryl hydrocarbon receptor (Homo sapiens) (UniProt P35869); assay: qHTS assay to identify small molecule that activate the aryl hydrocarbon receptor (AhR) signaling pathway (AID 743085); further: nearly all actives have a fitted effect of over 15% in size; further: potency means the concentration at half of the fitted maximal effect;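 on activation: HG2L7.5c1 human HepG2 liver cells with stably integrated DRE-driven firefly reporter; series mostly up to about 70 µM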
Aryl hydrocarbon receptor (Homo sapiens), sequence (P35869 whole entry, looked up): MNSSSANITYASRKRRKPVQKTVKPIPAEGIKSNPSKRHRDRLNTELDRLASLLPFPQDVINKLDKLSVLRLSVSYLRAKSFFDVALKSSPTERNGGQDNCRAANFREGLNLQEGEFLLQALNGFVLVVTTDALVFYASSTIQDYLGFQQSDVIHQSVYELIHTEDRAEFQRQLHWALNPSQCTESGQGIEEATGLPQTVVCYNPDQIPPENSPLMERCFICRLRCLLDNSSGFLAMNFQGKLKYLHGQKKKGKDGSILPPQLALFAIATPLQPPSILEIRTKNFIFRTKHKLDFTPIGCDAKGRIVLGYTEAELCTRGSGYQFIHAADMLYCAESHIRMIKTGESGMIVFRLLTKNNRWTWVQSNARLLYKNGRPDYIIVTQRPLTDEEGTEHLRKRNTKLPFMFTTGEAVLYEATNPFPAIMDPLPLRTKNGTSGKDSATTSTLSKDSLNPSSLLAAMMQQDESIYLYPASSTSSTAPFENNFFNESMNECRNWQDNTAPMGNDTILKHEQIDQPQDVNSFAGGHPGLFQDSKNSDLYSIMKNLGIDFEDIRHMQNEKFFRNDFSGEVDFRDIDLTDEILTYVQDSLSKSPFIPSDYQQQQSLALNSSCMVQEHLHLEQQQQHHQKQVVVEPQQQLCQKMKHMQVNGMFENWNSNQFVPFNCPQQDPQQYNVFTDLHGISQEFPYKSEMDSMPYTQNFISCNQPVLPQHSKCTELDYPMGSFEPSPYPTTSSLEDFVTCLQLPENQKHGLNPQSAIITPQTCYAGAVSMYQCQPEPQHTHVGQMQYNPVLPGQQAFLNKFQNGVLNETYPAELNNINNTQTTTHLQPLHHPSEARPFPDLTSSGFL
Summary of the method: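 Compounds were tested in HepG2 hepatocellular carcinoma cells harbouring a stably integrated luciferase gene under control of 20 DREs. Increased reporter signal after 24 h treatment at 37C was taken as AhR activation.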

[3] = qHTS assay to identify small molecule that activate the aryl hydrocarbon receptor (AhR) signaling pathway - cell viability counter screen (AID 743086); further: nearly all actives have a fitted effect of over 45% in size; further: potency means the concentration at half of the fitted maximal effect
Summary of the method: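 Cytotoxicity counter screen: CellTiter-Fluor signal (30 min, 37 C) in 4000 HepG2 cells/well carrying the DRE-luciferase reporter, following 24 h compound exposure at 37 C.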

[4] = target: Peroxisome proliferator-activated receptor gamma (Homo sapiens) (UniProt P37231); assay: qHTS assay to identify small molecule agonists of the peroxisome proliferator-activated receptor gamma (PPARg) signaling pathway (AID 743094; active means well fitted activation curve with a large enough effect in the signal ratio in the repeat runs, not every such curve was filed as active; the % refers to the signal ratio)
Peroxisome proliferator-activated receptor gamma (Homo sapiens), sequence (P37231 whole entry, looked up): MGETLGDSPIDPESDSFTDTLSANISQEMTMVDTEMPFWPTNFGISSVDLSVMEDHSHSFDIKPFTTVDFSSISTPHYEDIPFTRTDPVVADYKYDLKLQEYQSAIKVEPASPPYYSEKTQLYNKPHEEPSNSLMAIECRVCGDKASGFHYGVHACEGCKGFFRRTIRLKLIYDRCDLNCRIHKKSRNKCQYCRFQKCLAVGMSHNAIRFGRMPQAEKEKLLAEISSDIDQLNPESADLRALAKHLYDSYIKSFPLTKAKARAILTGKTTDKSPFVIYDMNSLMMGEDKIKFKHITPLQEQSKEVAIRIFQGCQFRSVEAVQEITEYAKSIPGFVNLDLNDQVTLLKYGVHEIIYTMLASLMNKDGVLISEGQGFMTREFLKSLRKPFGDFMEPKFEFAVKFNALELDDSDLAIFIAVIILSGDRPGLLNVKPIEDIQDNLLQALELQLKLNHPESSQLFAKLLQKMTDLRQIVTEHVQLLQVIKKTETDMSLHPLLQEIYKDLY
Summary of the method: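 GeneBLAzer PPARg UAS-bla HEK293H cells carrying a stably integrated beta-lactamase reporter were pre-incubated 5 h at 37C, then exposed to compounds in DMSO for 17 h at 37C; LiveBLAzer B/G FRET substrate was added for 1 h at room temperature and fluorescence read.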

[5] = target: Peroxisome proliferator-activated receptor gamma (Homo sapiens) (UniProt P37231); assay: qHTS assay to identify small molecule antagonists of the peroxisome proliferator-activated receptor gamma (PPARg) signaling pathway (AID 743191; calls by dose curve; further: series mostly up to about 63 µM; nearly all actives have a fitted effect of over 30% in size)
Summary of the method: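 Beta-lactamase reporter under UAS control in HEK293H PPARg-bla cells; compound treatment 17 h at 37C. Read-out: fluorescence intensity after 1 h room-temperature incubation with LiveBLAzer B/G FRET substrate.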

[6] = qHTS assay for small molecule agonists of the antioxidant response element (ARE) signaling pathway - cell viability counter screen (AID 743203; calls by dose curve; further: nearly all actives have a fitted effect of over 55% in size; further: potency means the concentration at half of the fitted maximal effect)
Summary of the method: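 CellSensor ARE-bla HepG2 cells, 2,000 per well, rested 5 hrs at 37C/5% CO2, then exposed to compound in DMSO for 16 hrs; viability read as CellTiter-Glo luminescence after 30 min at room temperature, in the reporter wells.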

[7] = qHTS assay for small molecule activators of the heat shock response signaling pathway - cell viability counter screen (AID 743209); further: nearly all actives have a fitted effect of over 50% in size; further: potency means the concentration at half of the fitted maximal effect
Summary of the method: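 CellSensor HSE-bla HeLa cells, plated overnight at 37 C/5% CO2, were exposed to compounds in DMSO for 5 h at 37 C. Viability was then read in the same wells by CellTiter-Glo luminescence after 30 min at room temperature.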

[8] = qHTS assay to identify small molecule agonists of the peroxisome proliferator-activated receptor delta (PPARd) signaling pathway - cell viability counter screen (AID 743211); further: nearly all actives have a fitted effect of over 55% in size; further: potency means the concentration at half of the fitted maximal effect
Summary of the method: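 Counter screen for cytotoxicity run in parallel with the PPARd reporter screen. Beta-lactamase reporter HEK293H cells exposed to compounds 17 h; ATP-based CellTiter-Glo luminescence quantified viability.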

[9] = qHTS assay to identify small molecule antagonists of the peroxisome proliferator-activated receptor delta (PPARd) signaling pathway - cell viability counter screen (AID 743213); further: nearly all actives have a fitted effect of over 50% in size; further: potency means the concentration at half of the fitted maximal effect
Summary of the method: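 Luminescence from CellTiter-Glo, added after the bla read and incubated 30 min at room temperature, gives viability of HEK293H PPARd-bla cells exposed to compounds for 17 h at 37 C with 300 nM L165041.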

[10] = qHTS assay to identify small molecule agonists of the farnesoid-X-receptor (FXR) signaling pathway - cell viability counter screen (AID 743218); further: nearly all actives have a fitted effect of over 45% in size; further: potency means the concentration at half of the fitted maximal effect
Summary of the method: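 FXR-UAS-bla HEK 293T cells, plated 5 h at 37 C, were exposed to compounds for 16 h at 37 C. CellTiter-Glo was then added to the same wells as the bla readout; luminescence read after 30 min at room temperature.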

[11] = qHTS assay to identify small molecule antagonists of the farnesoid-X-receptor (FXR) signaling pathway - cell viability counter screen (AID 743221; active means well fitted cell-killing curve with a large enough effect in the repeat runs, not every such curve was filed as active; further: nearly all actives have a fitted effect of over 50% in size; further: potency means the concentration at half of the fitted maximal effect)
Summary of the method: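 Multiplexed counter screen: viability of FXR-bla HEK 293T cells under agonist stimulation by chenodeoxycholic acid (50 uM, final) and test compound for 16 h at 37 C, measured by CellTiter-Glo luminescence in the reporter wells.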

[12] = target: Vitamin D3 receptor (Homo sapiens) (UniProt P11473); assay: qHTS assay to identify small molecule agonists of the vitamin D receptor (VDR) signaling pathway (AID 743222; calls by dose curve)
Vitamin D3 receptor (Homo sapiens), sequence (P11473 whole entry, looked up): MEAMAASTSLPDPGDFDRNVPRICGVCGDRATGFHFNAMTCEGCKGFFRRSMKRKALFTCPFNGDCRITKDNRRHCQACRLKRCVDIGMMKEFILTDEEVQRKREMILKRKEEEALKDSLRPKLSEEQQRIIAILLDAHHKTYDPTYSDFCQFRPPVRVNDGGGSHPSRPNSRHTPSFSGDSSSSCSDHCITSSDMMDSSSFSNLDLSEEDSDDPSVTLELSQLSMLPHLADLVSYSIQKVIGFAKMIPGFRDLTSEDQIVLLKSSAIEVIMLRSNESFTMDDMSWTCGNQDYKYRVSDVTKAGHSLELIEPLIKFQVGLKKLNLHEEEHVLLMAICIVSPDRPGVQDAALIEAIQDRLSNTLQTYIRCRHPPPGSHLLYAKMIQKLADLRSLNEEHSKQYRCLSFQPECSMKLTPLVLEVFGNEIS
Summary of the method: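 VDR-bla cells were plated 4 h at 37C/5% CO2, then exposed to compounds in DMSO for 16 h. After LiveBLAzer B/G FRET substrate addition and 2 h at room temperature, beta-lactamase reporter fluorescence was read.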

[13] = qHTS assay to identify small molecule antagonists of the peroxisome proliferator-activated receptor gamma (PPARg) signaling pathway - cell viability counter screen (AID 743194); further: nearly all actives have a fitted effect of over 55% in size; further: potency means the concentration at half of the fitted maximal effect
Summary of the method: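 Viability was measured as CellTiter-Glo luminescence in GeneBLAzer PPARg UAS-bla HEK293H cells. These cells had been exposed 17 h at 37 C to compounds together with rosiglitazone at 50 nM final, with the beta-lactamase readout taken in the same wells.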

[14] = qHTS assay for small molecule agonists of the antioxidant response element (ARE) signaling pathway (AID 743202; active means well fitted activation curve with a large enough effect in the signal ratio in the repeat runs, not every such curve was filed as active; the % refers to the signal ratio; further: potency means the concentration at half of the fitted maximal effect)
Summary of the method: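 Quantitative high-throughput format in HepG2 cells bearing an integrated ARE-beta-lactamase reporter. Compound exposure lasted 16 h at 37 C, and fluorescence was read 2 h after adding LiveBLAzer B/G substrate at room temperature.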

[15] = qHTS assay for small molecule activators of the heat shock response signaling pathway (AID 743210; active means well fitted activation curve with a large enough effect in the signal ratio in the repeat runs, with a control signal flat, not every such curve was filed as active; the % refers to the signal ratio;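 further: HeLa cells with beta-lactamase reporter driven by heat shock elements; series mostly up to about 63 µM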)
Summary of the method: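 HeLa HSE-bla cells, overnight plating; cpd in DMSO 5 h, 37 C; LiveBLAzer B/G FRET substrate 2.5 h RT; fluorescence intensity read.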

[16] = target: Bile acid receptor (Homo sapiens) (UniProt Q96RI1); assay: qHTS assay to identify small molecule antagonists of the farnesoid-X-receptor (FXR) signaling pathway (AID 743217; active means well fitted inhibition curve with a large enough effect in the signal ratio in the repeat runs, not every such curve was filed as active; the % refers to the signal ratio; further: potency means the concentration at half of the fitted maximal effect)
Bile acid receptor (Homo sapiens), sequence (Q96RI1 whole entry, looked up): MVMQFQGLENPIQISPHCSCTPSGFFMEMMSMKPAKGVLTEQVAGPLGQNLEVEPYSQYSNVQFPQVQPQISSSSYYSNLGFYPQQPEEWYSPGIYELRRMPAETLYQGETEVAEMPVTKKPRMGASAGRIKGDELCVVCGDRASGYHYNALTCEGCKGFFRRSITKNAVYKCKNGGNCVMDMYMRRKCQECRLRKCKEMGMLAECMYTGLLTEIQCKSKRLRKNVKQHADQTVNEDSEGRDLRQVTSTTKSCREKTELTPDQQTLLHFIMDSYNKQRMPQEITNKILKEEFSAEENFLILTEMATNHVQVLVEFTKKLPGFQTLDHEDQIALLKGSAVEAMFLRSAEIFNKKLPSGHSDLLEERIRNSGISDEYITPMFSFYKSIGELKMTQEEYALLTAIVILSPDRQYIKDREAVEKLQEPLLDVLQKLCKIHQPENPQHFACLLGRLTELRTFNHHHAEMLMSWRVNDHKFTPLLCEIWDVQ
Summary of the method: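 FXR-UAS-bla HEK 293T cells pre-incubated 5 h at 37 °C, then exposed to compounds with chenodeoxycholic acid (50 uM final) for 16 h at 37 °C. Beta-lactamase reporter read by LiveBLAzer B/G FRET substrate fluorescence after 2 h at room temperature.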

[17] = target: Vitamin D3 receptor (Homo sapiens) (UniProt P11473); assay: qHTS assay to identify small molecule antagonists of the vitamin D receptor (VDR) signaling pathway (AID 743223; active means well fitted inhibition curve with a large enough effect in the signal ratio in the repeat runs, not every such curve was filed as active; the % refers to the signal ratio; further: potency means the concentration at half of the fitted maximal effect)
Summary of the method: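 Cells carrying a VDR-driven beta-lactamase reporter (VDR-bla) were co-treated with compound and 3 nM final 1alpha,25-dihydroxyvitamin D3 for 16 h at 37C; reporter activity was measured as FRET substrate fluorescence after 2 h at room temperature.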

[18] = target: Peroxisome proliferator-activated receptor delta (Homo sapiens) (UniProt Q03181); assay: qHTS assay to identify small molecule agonists of the peroxisome proliferator-activated receptor delta (PPARd) signaling pathway (AID 743212; calls by dose curve)
Peroxisome proliferator-activated receptor delta (Homo sapiens), sequence (Q03181 whole entry, looked up): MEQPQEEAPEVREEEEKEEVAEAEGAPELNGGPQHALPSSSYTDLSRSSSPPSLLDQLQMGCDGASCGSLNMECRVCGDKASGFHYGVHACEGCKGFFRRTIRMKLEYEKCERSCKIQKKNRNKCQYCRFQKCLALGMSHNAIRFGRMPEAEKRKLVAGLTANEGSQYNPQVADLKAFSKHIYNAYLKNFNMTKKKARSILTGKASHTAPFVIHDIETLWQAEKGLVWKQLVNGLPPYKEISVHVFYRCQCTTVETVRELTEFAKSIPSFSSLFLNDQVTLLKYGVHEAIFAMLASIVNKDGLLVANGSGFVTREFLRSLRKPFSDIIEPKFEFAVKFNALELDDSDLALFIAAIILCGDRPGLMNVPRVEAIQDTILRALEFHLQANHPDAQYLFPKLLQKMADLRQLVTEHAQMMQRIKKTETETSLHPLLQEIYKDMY
Summary of the method: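 HEK293H PPARd-bla cells; 5 h preincubation 37 C/5% CO2; compound (DMSO) 37 C; LiveBLAzer B/G FRET substrate 2 h RT; fluorescence intensity.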

[19] = target: Peroxisome proliferator-activated receptor delta (Homo sapiens) (UniProt Q03181); assay: qHTS assay to identify small molecule antagonists of the peroxisome proliferator-activated receptor delta (PPARd) signaling pathway (AID 743215; active means well fitted inhibition curve with a large enough effect in the signal ratio in the repeat runs, not every such curve was filed as active; the % refers to the signal ratio;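 further: cells stimulated with agonist L165041 at 300 nM final during compound exposure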; further: potency means the concentration at half of the fitted maximal effect)
Summary of the method: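 PPARd UAS-bla HEK293H cells were pre-incubated 5 h at 37 C, then given test compounds in DMSO plus agonist L165041 (300 nM final). After 17 h at 37 C, beta-lactamase FRET substrate was added; fluorescence read after 2 h at room temperature.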

[20] = target: Bile acid receptor (Homo sapiens) (UniProt Q96RI1); assay: qHTS assay to identify small molecule agonists of the farnesoid-X-receptor (FXR) signaling pathway (AID 743220; active means well fitted activation curve with a large enough effect in the signal ratio in the repeat runs, not every such curve was filed as active; the % refers to the signal ratio)
Summary of the method: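 Beta-lactamase reporter under UAS control in GeneBLAzer FXR HEK 293T cells (5000/well) measured with LiveBLAzer FRET substrate after 2 h at room temperature. Compound exposure lasted 16 h at 37C.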

| Compound | Potency [1] | Potency [2] | Potency [3] | Potency [4] | Potency [5] | Potency [6] | Potency [7] | Potency [8] | Potency [9] | Potency [10] | Potency [11] | Potency [12] | Potency [13] | Potency [14] | Potency [15] | Potency [16] | Potency [17] | Potency [18] | Potency [19] | Potency [20] |
| --- | --- | --- | --- | --- | --- | --- | --- | --- | --- | --- | --- | --- | --- | --- | --- | --- | --- | --- | --- | --- |
| Cc1onc(-c2c(Cl)cccc2Cl)c1C(=O)N[C@@H]1C(=O)N2[C@@H]1SC(C)(C)[C@@H]2C(=O)O | inactive | inactive | inactive | inactive | inactive | inactive | inactive | inactive | inactive | inactive | inactive | inactive | – | – | – | – | – | – | – | – |
| CCOC(=O)O[C@]1(C(=O)OCCl)CC[C@H]2[C@@H]3CCC4=CC(=O)C=C[C@]4(C)[C@H]3[C@@H](O)C[C@@]21C | inactive | inactive | inactive | inactive | – | inactive | inactive | inactive | inactive | inactive | inactive | – | inactive | 10.6 µM (active) | inactive | inactive | inactive | – | – | – |
| CC(=O)SC[C@@H](Cc1ccccc1)C(=O)NCC(=O)OCc1ccccc1 | inactive | inactive | inactive | inactive | inactive | inactive | inactive | – | inactive | inactive | inactive | – | inactive | inactive | inactive | – | – | inactive | inactive | – |
| Clc1ccc2nsnc2c1NC1=NCCN1 | inactive | inactive | inactive | inactive | inactive | inactive | inactive | inactive | inactive | inactive | inactive | inactive | inactive | – | inactive | inactive | inactive | inactive | inactive | inactive |
| CN(C/C=C/C#CC(C)(C)C)Cc1cccc2ccccc12 | inactive | inactive | inactive | inactive | inactive | inactive | inactive | – | inactive | – | – | inactive | inactive | – | inactive | – | inactive | – | – | inactive |
| O=C(O)c1c(Cl)cccc1Cl | inactive | inactive | inactive | inactive | inactive | inactive | – | inactive | inactive | inactive | inactive | – | inactive | inactive | inactive | inactive | – | inactive | inactive | inactive |
| CN1CCN(CCC(=O)N2c3ccccc3Sc3ccc(C(F)(F)F)cc32)CC1 | inactive | inactive | 18.8 µM (active) | inactive | – | 29.8 µM (active) | – | 11.9 µM (active) | 16.8 µM (active) | 21.1 µM (active) | 33.5 µM (active) | inactive | 33.5 µM (active) | – | inactive | – | – | inactive | 29.8 µM (active) | inactive |
| Oc1cccc2cc3cccc(O)c3c(O)c12 | inactive | inactive | inactive | inactive | – | inactive | inactive | inactive | inactive | inactive | inactive | – | inactive | – | – | inactive | – | inactive | – | inactive |
| Cc1cccc(S(=O)(=O)O)c1C | inactive | inactive | inactive | – | – | inactive | inactive | – | inactive | inactive | inactive | inactive | inactive | inactive | inactive | – | – | inactive | inactive | – |
| N=C1C=CC(=C(c2ccc(N)cc2)c2ccc(N)cc2)C=C1 | 8.63 µM (active) | inactive | 17.2 µM (active) | inactive | – | 61.1 µM (active) | 30.9 µM (active) | – | – | – | inactive | – | 6.92 µM (active) | – | – | – | – | inactive | – | – |
| CCCCCCCCCCCCCCCC[N+](C)(C)CCN(Cc1ccc(OC)cc1)c1ncccn1 | inactive | inactive | inactive | inactive | – | – | – | 13.3 µM (active) | – | 29.8 µM (active) | 26.6 µM (active) | – | 26.6 µM (active) | – | – | – | 21.3 µM (active) | – | inactive | inactive |
| Fc1ccc(C(c2ccc(F)cc2)N2CCN(C/C=C/c3ccccc3)CC2)cc1 | inactive | inactive | inactive | – | inactive | – | – | – | – | inactive | – | – | – | – | – | – | – | – | – | inactive |
| Cc1cc(O)c2ccccc2c1O | inactive | 9.44 µM (active) | inactive | inactive | – | 13.3 µM (active) | 9.44 µM (active) | 10.6 µM (active) | 10.6 µM (active) | 13.3 µM (active) | 23.7 µM (active) | – | 10.6 µM (active) | – | – | 16.8 µM (active) | – | – | 10.6 µM (active) | – |
| CO[Si](CCCNc1ccccc1)(OC)OC | inactive | inactive | inactive | inactive | – | – | inactive | inactive | inactive | inactive | inactive | inactive | inactive | – | inactive | inactive | inactive | inactive | inactive | inactive |
| CN(C)[C@@H]1C(=O)C(C(N)=O)=C(O)[C@@]2(O)C(=O)C3=C(O)c4c(O)ccc(Cl)c4[C@@H](O)[C@H]3C[C@@H]12 | inactive | inactive | inactive | inactive | – | inactive | inactive | inactive | inactive | inactive | inactive | – | inactive | – | inactive | – | – | – | – | – |
| N/C(=N\N=C\c1ccc(Cl)cc1)N/N=C/c1ccc(Cl)cc1 | inactive | 13.3 µM (active) | inactive | inactive | – | 29.8 µM (active) | – | inactive | – | – | inactive | inactive | 21.1 µM (active) | – | – | inactive | – | – | – | inactive |
| CCCCCCCCCCCCCCCS(=O)(=O)Oc1ccccc1 | inactive | inactive | inactive | inactive | – | inactive | – | inactive | inactive | inactive | – | inactive | inactive | – | – | – | inactive | – | – | inactive |
